Records with an inconclusive call do not appear. The source made the active and inactive calls. Calls follow the shape of the dose curve; as a rule, active = well fitted cell-killing curve with a large enough effect; inconclusive = small, poorly fitted or top-dose-only effect, or effect the other way; inactive = no such curve, though single readings can be large or run the other way.
Experiment: Quantitative High-Throughput drug screen in 47 multiple myeloma cell lines against the NCATS MIPE library collection: RPMI8226_ATCC cell viability assay (AID 1919871); also: nearly all actives have a fitted effect of over 30% in size
Conditions: RPMI8226 myeloma viability, CellTiter-Glo ATP luminescence, 48 h; series mostly up to 45.8 µM; viability (% of control): at the top concentration
Source text: PI: Beverly A. Mock Ph.D.
Laboratory of Cancer Biology and Genetics,
Center for Cancer Research, National Cancer Institute,
National Institute of Health, Bethesda, Maryland
Drug resistance and disease progression are common in multiple myeloma (MM) patients, underscoring the need for new therapeutic combinations. […] We hypothesized that effective combinations would reduce MYC expression and enhance p16 activity. […] These preclinical data identify potentially useful drug combinations for evaluation in drug-resistant MM and reveal potential mechanisms of combined drug sensitivity.
Described herein is the primary MIPE qHTS used to cherrypick compounds. Validated compounds were then further tested for potential synergistic activiy.
[1] Peat TJ, Gaikwad SM, Dubois W, Gyabaah-Kessie N, Zhang S, Gorjifard S, Phyo Z, Andres M, Hughitt VK, Simpson RM, Miller MA, Girvin AT, Taylor A, Williams D, D'Antonio N, Zhang Y, Rajagopalan A, Flietner E, Wilson K, Zhang X, Shinn P, Klumpp-Thomas C, McKnight C, Itkin Z, Chen L, Kazandijian D, Zhang J, Michalowski AM, Simmons JK, Keats J, Thomas CJ, Mock BA. Drug combinations identified by high-throughput screening promote cell cycle transition and upregulate Smad pathways in myeloma. Cancer Lett. 2023 Aug 1;568:216284. doi: 10.1016/j.canlet.2023.216284. Epub 2023 Jun 24. PMID: 37356470; PMCID: PMC10408729.
SEQUENCE No. (e.g., 1, 2, 3, etc.); […] (e.g., Cells, Incubation, Reagent, etc.); VALUE and DESCRIPTION.
1; Cells; 5 uL; white, solid bottom 1536-well Greiner assay plate.
2; Compounds; 23 nL; Kalypsis pin tool (Wako USA) equipped with a 1536-well pin head to transfer to the assay plates.
3; Incubation; 48 hours; 37C incubation.
4; Reagent;5uL; CellTiter Glo (Promega).
5; Detector; 425V; Luminescence; Viewlux PerkinElmer.
NOTES (numbers refer to Sequence numbers above)
1. The cell-based screening methods employed in this study were like those previously published. Briefly, the corresponding myeloma cell lines were screened in 1,536-well plates with 500 cells, 5-uL per well for inhibition of cell viability (assessed by measuring ATP levels with CellTiterGlo).
2. NCATS MIPE 4.0 library of approved and investigational drugs were added using the Kalypsis pin tool. Wells treated with DMSO only for 100% viability and media only for 0% viability were used as controls.
3. The assay plates were covered and incubated for 48 hours in a 37C, 5% CO2 incubator with controlled humidity.
4. After 48 hours, CellTilter-GloTM luminescent substrate mix (Promega) reagent was added to the assay plate and plates we incubated for 5 min at room temperature.
5. Signal was measured as median relative luminescence units on a ViewLux (PerkinElmer) multiplate reader.
[1] Heske CM, Davis MI, Baumgart JT, Wilson K, Gormally MV, Chen L, Zhang X, Ceribelli M, Duveau DY, Guha R, Ferrer M, Arnaldez FI, Ji J, Tran HL, Zhang Y, Mendoza A, Helman LJ, Thomas CJ. Matrix Screen Identifies Synergistic Combination of PARP Inhibitors and Nicotinamide Phosphoribosyltransferase (NAMPT) Inhibitors in Ewing Sarcoma. Clin Cancer Res. 2017 Dec 1;23(23):7301-7311. doi: 10.1158/1078-0432.CCR-17-1121. Epub 2017 Sep 12. PMID: 28899971; PMCID: PMC6636827.
Potency is read from the fitted curve at half-maximal effect.

Q: For `O=C(c1ccc(Nc2nccc(-c3cc4ccccc4s3)n2)cc1)N1CCC(N2CCCC2)CC1`, which Potency is on record?
A: 20.9 µM (active)

Q: For `Cc1ccc2nc(NC(=O)CSc3nc4c(c(=O)n3-c3ccccc3)SCC4)sc2c1`, which Potency is on record?
A: 16.6 µM (active)

Q: With `CC[C@H]1CN2CCc3cc(OC)c(OC)cc3[C@H]2C[C@@H]1C[C@@H]1NCCc2cc(OC)c(OC)cc21` as the molecule, how does the Potency read?
A: 0.148 µM (active)

Q: With `O=C(O)CO.[NH2-].[NH2-].[Pt+2]` as the molecule, how does the “viability (% of control)” value read?
A: 141% (inactive)

Q: With `Cc1cc(Nc2cc(N3CCN(C)CC3)nc(Sc3ccc(NC(=O)C4CC4)cc3)n2)n[nH]1` as the molecule, how does the Potency read?
A: 13.2 µM (active)

Q: With `CN1CCN(Cc2ccc(NC(=O)Nc3ccc(Oc4cc(NC(=O)C5CC5)ncn4)cc3)cc2C(F)(F)F)CC1` as the molecule, how does the Potency read?
A: 0.418 µM (active)

Q: Which “viability (% of control)” value does the source give for `CN1c2cc(O)c(N=NC(N)=O)cc2CC1S(=O)(=O)O` (stereo not given) here?
A: 131% (inactive)

Q: With `Cc1c(CN2CCN(S(C)(=O)=O)CC2)sc2c(N3CCOCC3)nc(-c3cnc(N)nc3)nc12` as the molecule, how does the Potency read?
A: 0.0166 µM (active)

Q: Which “viability (% of control)” value does the source give for `O=c1[nH]c(=O)n(C2CCCO2)cc1F` (stereo not given) here?
A: 102% [at 92.2 µM] (inactive)

Q: With `CC(=O)Nc1sc2c(c1-c1nc3ccccc3s1)CNC2` as the molecule, how does the Potency read?
A: 14.8 µM (active)

Q: For `COc1cccc2nc(-c3cccs3)nc(NN3C(=O)C=C(C)C3=O)c12`, which Potency is on record?
A: 2.09 µM (active)

Q: For `CN(c1ncccc1CNc1nc(Nc2ccc3c(c2)CC(=O)N3)ncc1C(F)(F)F)S(C)(=O)=O`, which Potency is on record?
A: 8.33 µM (active)

Q: Which Potency does the source give for `O=C(CCCCCCC(=O)Nc1ccc([C@H]2O[C@@H](CSc3nc(-c4ccccc4)c(-c4ccccc4)o3)C[C@@H](c3ccc(CO)cc3)O2)cc1)NO` here?
A: 18.7 µM (active)

Q: Which “viability (% of control)” value does the source give for `Nc1ccn([C@@H]2CS[C@H](CO)O2)c(=O)n1` here?
A: 126% [at 92.2 µM] (inactive)

Q: With `CCn1nnc2c(N3CCOCC3)nc(-c3ccc(NC(=O)Nc4ccc(C(=O)N5CCN(C)CC5)cc4)cc3)nc21` as the molecule, how does the Potency read?
A: 0.0526 µM (active)

Q: Which “viability (% of control)” value does the source give for `O=C(C=Cc1c(C(=O)O)[nH]c2cc(Cl)cc(Cl)c12)Nc1ccccc1` here?
A: 111% (inactive)

Q: Which Potency does the source give for `CC1=C(CO)C(=O)O[C@@H]([C@@H](C)[C@H]2CC[C@H]3[C@@H]4C[C@H]5O[C@]56[C@@H](O)C=CC(=O)[C@]6(C)[C@@H]4CC[C@]23C)C1` here?
A: 0.187 µM (active)

Q: For `CC1(C)OC2=C(C(=O)c3ccccc3C2=O)[C@H](NCc2ccccc2)[C@H]1O`, which Potency is on record?
A: 8.33 µM (active)

Q: For `CNC(=O)c1ccccc1Nc1nc(Nc2ccc(N3CCOCC3)cc2OC)ncc1Cl`, which Potency is on record?
A: 1.05 µM (active)

Q: For `O=C(c1cncc(Br)c1)N1CCC(N2CCCC2)CC1`, which “viability (% of control)” value is on record?
A: 110% (inactive)

Q: With `Cc1nc(Nc2n[nH]c3c2CN(C(=O)N[C@H](CN(C)C)c2ccccc2)C3(C)C)c2sccc2n1` as the molecule, how does the Potency read?
A: 1.32 µM (active)

Q: Which Potency does the source give for `Cc1cc(Nc2nc(N[C@@H](C)c3ccc(F)cc3)c(C#N)cc2F)n[nH]1` here?
A: 11.8 µM (active)

Q: For `CNC(=O)c1cc(Oc2ccc(NC(=O)Nc3cc(C(C)(C)C)nn3-c3ccc4ncccc4c3)c(F)c2)ccn1`, which Potency is on record?
A: 16.6 µM (active)

Q: For `COc1ccc(CC2SC(=O)NC2=O)cc1C(=O)NCc1ccc(C(F)(F)F)cc1` (stereo not given), which “viability (% of control)” value is on record?
A: 89.8% (inactive)

Q: With `CC(C)(C)c1cnc(CSc2cnc(NC(=O)C3CCNCC3)s2)o1` as the molecule, how does the Potency read?
A: 0.332 µM (active)

Q: With `Clc1cccc(-c2nnnn2Cc2cccnc2)c1Cl` as the molecule, how does the “viability (% of control)” value read?
A: 111% (inactive)

Q: For `CC(=O)SC[C@@H](C)C(=O)N1CCC[C@H]1C(=O)N[C@@H](Cc1ccccc1)C(=O)O`, which “viability (% of control)” value is on record?
A: 122% (inactive)

Q: Which Potency does the source give for `CN1CCC(CNc2ccc3ncc(-c4cccc(OC(F)(F)F)c4)n3n2)CC1` here?
A: 20.9 µM (active)

Q: With `O=C(Nc1cn[nH]c1-c1nc2ccc(CN3CCOCC3)cc2[nH]1)NC1CC1` as the molecule, how does the Potency read?
A: 10.5 µM (active)

Q: For `Cc1coc2c1C(=O)C(=O)c1c-2ccc2c1CCCC2(C)C`, which Potency is on record?
A: 2.09 µM (active)

Q: For `C=CC(=O)Nc1cc2c(Nc3ccc(F)c(Cl)c3)ncnc2cc1C#CC(C)(C)N1CCN(C)CC1`, which Potency is on record?
A: 6.62 µM (active)

Q: For `CC(NCc1ccc2c(c1)nc(NC(=O)c1ccc(-c3cn[nH]c3)s1)n2CC(C)(C)O)C(C)(C)C` (stereo not given), which Potency is on record?
A: 0.743 µM (active)

Q: For `CC(=O)OCC(=O)[C@@]1(O)[C@H](C)C[C@H]2[C@@H]3C=C(C)C4=Cc5c(cnn5-c5ccccc5)C[C@]4(C)[C@@H]3[C@@H](O)C[C@@]21C`, which Potency is on record?
A: 4.18 µM (active)

Q: With `COC(=O)C[C@](O)(CCCC(C)(C)O)C(=O)O[C@@H]1C(OC)=C[C@]23CCCN2CCc2cc4c(cc2[C@H]13)OCO4` as the molecule, how does the “viability (% of control)” value read?
A: 115% (inactive)

Q: For `c1nc2nc(Nc3ccc(N4CCOCC4)cc3)nc(NC3CCCCC3)c2[nH]1`, which Potency is on record?
A: 11.8 µM (active)

Q: For `COCCOc1ccc2c(c1)ncn2-c1ccc2cccc(N3CCC(N)CC3)c2n1`, which Potency is on record?
A: 26.4 µM (active)

Q: With `COc1cccc(Nc2c(C(N)=O)cnc3c(C)cc(S(=O)(=O)c4cccc(C(=O)N(C)C)c4)cc23)c1` as the molecule, how does the “viability (% of control)” value read?
A: 110% [at 23.2 µM] (inactive)

Q: Which “viability (% of control)” value does the source give for `CNC(=O)c1ccc(-c2cnc3ncc(Cc4ccc5ncccc5c4)n3n2)cc1F` here?
A: 113% (inactive)

Q: For `COc1cc2nccc(Oc3ccc(NC(=O)C4(C(=O)Nc5ccc(F)cc5)CC4)cc3)c2cc1OC`, which Potency is on record?
A: 20.9 µM (active)

Q: For `C=CC(=O)Nc1cccc(Oc2nc(Nc3ccc(N4CCN(C)CC4)cc3)ncc2Cl)c1`, which Potency is on record?
A: 14.8 µM (active)

— PubChem BioAssay (NCATS)
